The values below come from PubChem BioAssay (NCI).

This is part of a sample that, as a whole, favours compounds with a hit. Of some 79,000 tested, about 15% had one in any assay. Active and inactive are the calls of the source. No stated cut-off is given here; in the data, active means growth inhibition above about 70%; inactive means the rest.

The experiment is described as follows: NCI Yeast Anticancer Drug Screen. Data for the mlh1 rad18 strain (AID 175). The following applies: S. cerevisiae mlh1 rad18 strain growth inhibition; at 50.0 µM; active compounds read high. Summed up: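 Inhibition values reflect reduced growth of mutant yeast versus vehicle-treated controls following compound exposure; the mutations affect DNA damage repair.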
With `Cc1onc(-c2c(F)cccc2Cl)c1-c1ncc(-c2ccc(Cl)cc2)o1`, the growth inhibition was 16.4% (inactive).

On to `CSC1C(OC(=O)c2ccccc2)C(COC(=O)c2ccccc2)OC1n1cnc2ncnc(NC(=O)c3ccccc3)c21` (centres undefined), for which the growth inhibition is 38.8% (inactive).

With `CC(NN(C)C(=S)Nc1ccccc1)c1ccccn1` (centres undefined), the growth inhibition is -0.1% (inactive).

Take `CCOC(=O)C(=O)C(/C(=N/N(C)C)C(=O)Nc1ccc(C)cc1C)c1nc2ccccc2[nH]c1=O` (centres undefined): the growth inhibition is 12.5% (inactive).

Take `CC(=O)c1ccc(N=C2C(=O)Nc3ccccc32)cc1`: the growth inhibition is 25.8% (inactive).

On to `O=[N+]([O-])c1ccc(-c2nc3ncncc3[nH]2)cc1`, for which the growth inhibition is 7.25% (inactive).

With `Cc1cc(N=Nc2ccc(N(C)C)cc2)ccn1`, the growth inhibition was 0.9% (inactive).

Turning to `C1CCC2(CC1)OCCS2`, the growth inhibition is 6.15% (inactive).

Turning to `O=C1NC2(CCCC2)C(=O)N2CCCC12` (centres undefined), the growth inhibition is 27.2% (inactive).

Turning to `CN(C)/C=N/c1nc2ncn(CCOC(=O)c3ccccc3)c2c(=O)[nH]1`, the growth inhibition is -20.9% (inactive).

As for `CN(C)/N=C\c1ccc(C(=O)O)cc1`, the growth inhibition was 22.9% (inactive).

In the case of `CCCCCC[n+]1ccc(C(=O)c2ccccc2)cc1`, the growth inhibition is 32.6% (inactive).

With `O=C1NNC2(C(=O)N1)c1ccccc1-c1ccccc12`, the growth inhibition was 15.2% (inactive).

As for `O=C1NC(=O)C(c2ccc(C(=O)O)cc2)N1` (centres undefined), the growth inhibition is -2.25% (inactive).

In the case of `CCCCCCCCOc1ccc(Cl)cc1`, the growth inhibition is -28.9% (inactive).

On to `Cc1cccc2c1Oc1ccccc1C2NC(=O)OCCc1ccccc1` (centres undefined), for which the growth inhibition is 1.25% (inactive).

On to `COc1ccc(C(=O)c2cc(S(=O)(=O)O)c(OC)cc2O)c(O)c1`, for which the growth inhibition is -21.9% (inactive).

Regarding `CCNCc1cc(Nc2nc(NC3CCC(N(C)C)CC3)c3ccccc3n2)ccc1OC` (centres undefined), the growth inhibition is 9% (inactive).

For the compound `Cc1cc(C)n2nc3c4ccsc4ncc3c2n1`, the growth inhibition is -6.8% (inactive).

For the compound `Cc1c(C(=O)CSc2nc3ccccc3c(=O)n2-c2ccccc2)c(=O)n(-c2ccccc2)n1C`, the growth inhibition was -12.9% (inactive).

`NOCCCCON`: the growth inhibition was -7.05% (inactive).

Turning to `CC12CCC3c4ccc(O)cc4CCC3C1CC(OC1OC(C(=O)O)C(O)C(O)C1O)C2O` (centres undefined), the growth inhibition is 22.2% (inactive).

For `C=CCOC(=O)CC`, the growth inhibition was -10% (inactive).

As for `COc1cc(NCCCCCNC(C)C)c2ncccc2c1`, the growth inhibition is 54% (inactive).
